# Reference: PubChem BioAssay (NCI)
# About 83,000 compounds went through this panel and 20% of them were active in at least one assay; those are over-represented in the sample as a whole.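 Plates (96-well) were seeded with cells, treated with compound at one concentration, and incubated for 48 hours before percent growth was determined.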 Unmarked numbers belong to inactive results. Active and inactive are the calls of the source. How the source made its calls: active means growth percent below 10; inactive means the rest.
# Experiments:
# Assay in all cases: NCI-60 one-dose screen, 48 h (100 = growth as untreated, 0 = no growth, -100 = all killed)
# Conditions in all cases: 10 µM
# [1] = test system: SN12C renal
# [2] = test system: UO-31 renal
# [3] = test system: TK-10 renal
# [4] = test system: ACHN renal
# [5] = test system: CAKI-1 renal
# [6] = test system: A498 renal
# [7] = test system: CCRF-CEM leukemia
# [8] = test system: MOLT-4 leukemia
# [9] = test system: SR leukemia
# [10] = test system: RPMI-8226 leukemia
# [11] = test system: OVCAR-8 ovarian
# [12] = test system: OVCAR-5 ovarian
# [13] = test system: OVCAR-4 ovarian
# [14] = test system: SK-OV-3 ovarian
# [15] = test system: IGROV1 ovarian
# [16] = test system: OVCAR-3 ovarian
# [17] = test system: HS 578T breast
# [18] = test system: NCI/ADR-RES ovarian
# [19] = test system: T-47D breast
SMILES,growth [1],growth [2],growth [3],growth [4] [%],growth [5],growth [6],growth [7],growth [8],growth [9],growth [10],growth [11],growth [12],growth [13],growth [14],growth [15],growth [16],growth [17],growth [18],growth [19]
COc1cc(NC(=O)CCSc2nc3ccc(C)cc3c(=O)n2Cc2ccccc2)cc(OC)c1OC,89.5%,71.2%,96.1%,53.3,65.1%,77.6%,105%,103%,95.3%,83.8%,29.9%,94.2%,-32.1% (active),30.2%,110%,67.9%,6.72% (active),83.8%,65.6%
COc1ccc(-c2nn(-c3cccc(NC(=O)c4cccc(C(F)(F)F)c4)c3)cc2-c2ccncc2)cc1Cl,45.3%,13.9%,41%,36.8,11.3%,-11.9% (active),7.1% (active),24%,4.46% (active),6.49% (active),33%,55.8%,60.7%,37.8%,42.4%,11.9%,24.9%,15.2%,18.6%
Nc1c(C(=O)Nc2ccccc2)sc2nc3c(cc12)CCCC3,40.1%,44.7%,71.7%,51.5,26.7%,-8.95% (active),13.1%,15.7%,10.8%,15.4%,33.6%,62%,49.9%,24.7%,30.5%,-13.7% (active),36.8%,20.4%,47.3%
CCCCCCCCCCCCCCCC(=O)OC1[C@@H](OC(=O)CCCCCCCCCCCCCCC)[C@@H](C(=O)N[C@@H](CCCCN)C(=O)OC)O[C@H]1n1cnc2c(=O)[nH]c(NC(=O)C(C)C)nc21 (some centres undefined),105%,87.1%,101%,102,94%,98.1%,86%,93.4%,9.69% (active),92.5%,87%,108%,120%,99.4%,91.8%,105%,107%,102%,88.2%
Cc1ccc(S(=O)(=O)OCCN(CCOS(=O)(=O)c2ccc(C)cc2)c2c[nH]c(=O)[nH]c2=O)cc1,97.4%,82.8%,112%,99,97.5%,117%,101%,104%,104%,100%,103%,102%,97.9%,100%,112%,120%,140%,112%,100%
N=C(N)c1ccc(-c2ccc(-c3cccs3)s2)s1,-74.9% (active),-77.1% (active),-51.1% (active),66.4,-49% (active),-32.6% (active),-52.3% (active),-55.7% (active),-50.9% (active),-46.6% (active),-47.2% (active),0.532% (active),-64.1% (active),74.2%,3.96% (active),-89.2% (active),-27.1% (active),-29.3% (active),70.2%
Clc1ccc(/C=C2\CCCC3=C2N=C2SC=NN2C3c2ccc(Cl)cc2)cc1 (centres undefined),104%,86.5%,112%,103,106%,81.7%,86.6%,99%,76.3%,-12.1% (active),91.4%,107%,92.1%,109%,104%,112%,96.6%,102%,88.2%
COc1cc(Cl)cc(-c2nn(-c3cccc(NC(=O)Nc4cc(C(F)(F)F)cc(C(F)(F)F)c4)c3)cc2-c2ccncc2)c1,9.32% (active),-0.18% (active),30.3%,10.3,8.99% (active),-21.6% (active),-22% (active),-24.6% (active),-37.9% (active),-17.5% (active),-2.46% (active),21.6%,11.9%,6.84% (active),23%,-1.62% (active),5.82% (active),2.37% (active),6.56% (active)
O=[N+]([O-])c1ccc(Oc2cc(Cl)c(Cl)cc2Cl)c(C(F)(F)F)c1,103%,80.2%,115%,96.8,92.3%,90.5%,93.5%,87.5%,100%,97.3%,97.8%,87%,93.8%,103%,96.5%,105%,104%,109%,107%
O=C(Nc1cccc(-n2cc(-c3ccncc3)c(-c3cc(O)cc(Cl)c3)n2)c1)Nc1ccc(Cl)c(C(F)(F)F)c1,34.6%,18.5%,25.9%,21.3,29.1%,21.5%,9.31% (active),-18% (active),-30.6% (active),13.8%,3.69% (active),59.3%,31.5%,63.1%,30.6%,1.88% (active),21.7%,41.5%,25%
COc1ccc(S(=O)(=O)NCCCNc2nccc(-c3c(-c4ccc(F)cc4)nc4sccn34)n2)cc1,59.5%,22.1%,60.5%,36.5,39.4%,58.5%,37.6%,34.4%,28.3%,47.8%,41.9%,92.6%,77.3%,74.5%,30.2%,74.9%,83%,53.3%,24.2%
COc1cccc(Cn2c(-c3nonc3N)nc3ccccc32)c1,43.8%,33.2%,31.7%,46.6,20.5%,-19.3% (active),9.82% (active),25.6%,-5.32% (active),4.9% (active),21.4%,37.5%,32.2%,6.27% (active),28.1%,-54% (active),3.15% (active),14.4%,55.1%
Clc1ccc(Sc2nc(NC3CC3)nc(Sc3ccc(Cl)cc3)n2)cc1,88.5%,62.3%,112%,84.6,51.9%,83.9%,76.4%,43.8%,67.3%,62%,87.4%,92.9%,66.3%,72.8%,64.7%,85.8%,96.1%,78.3%,65%
CCOCC(=O)C(C#N)c1ccc(Cl)c(Cl)c1 (centres undefined),97.8%,82.8%,105%,91.3,90%,91.6%,86.8%,101%,88.2%,88.9%,101%,96.6%,91.3%,100%,101%,110%,100%,115%,124%
COC(=O)C1=NNC(=S)N(c2cc(C)[nH]n2)C(=O)C1,96.3%,76.5%,114%,107,92.5%,81.8%,91.8%,84.1%,86.3%,98.5%,101%,108%,104%,97.9%,99.9%,108%,105%,99%,90.2%
Cc1ccc(S(=O)(=O)Oc2ccc3c4c(c(=O)oc3c2)CCCCC4)cc1,66.2%,64.6%,74.3%,78.7,59.6%,61.8%,43%,42.2%,2.57% (active),24%,63.1%,93.5%,51.3%,93.1%,82.1%,75.1%,79.7%,53.2%,33.4%
